# Results from ChEMBL document CHEMBL3988442, “University of Dundee, Small-Polar-MMV Screening Library” (2021).
# Screen size: about 48,000 compounds; about 13,000 (27%) showed an effect of 50% or more. The list shows a part of the results.
# Test system: Wolbachia pipientis
# Experiment: Anti-Wolbachia Cell-Based Screen
# Type: functional
# Set-up: scale not given: in the data most compounds retested in dose-response had high values
# Conditions: 5 µM
row,SMILES,Percent Effect [%]
1,COCCN1C[C@@H]2[C@@H](OC)CCN(Cc3cccc(C)n3)[C@@H]2C1.O=C(O)C(F)(F)F.O=C(O)C(F)(F)F.O=C(O)C(F)(F)F,0.3153
2,CNC(=O)[C@@H]1C[C@H]2CN(c3ncccn3)C[C@H]2N1C(C)C.O=C(O)C(F)(F)F.O=C(O)C(F)(F)F,-5.727
3,Cc1cc(CN2C[C@@H]3COC[C@]3(COCC(=O)N(C)C)C2)no1,104.2
4,Cc1nc(C2(NCC(=O)NC(=O)Nc3ccccc3)CCCCC2)no1,112.9
5,CC1CCN(CC(=O)N(Cc2ccccc2)Cc2nccs2)C1=O (stereo unspecified),108.7
6,Cc1noc(C)c1CN1C(=O)[C@H]2CC[C@@H]1CN(Cc1nccs1)C2,-3.876
7,Cc1nc(O)cc(CN2CC=C(c3cnn(-c4ccccc4)c3)CC2)n1,3.563
8,c1cncc(C(Cn2cnnc2)N2CCOCC2)c1 (stereo unspecified),3.663
9,COc1cccc(C2SCC(=O)Nc3ccsc32)c1 (stereo unspecified),-17.04
10,c1ccc(CN2CC[C@H]3CO[C@H](CNc4ncccn4)[C@H]3C2)nc1,-4.696
11,COCCN(CCOC)C(=O)c1cn(C(C)(C)C)c2ncccc12,135.3
12,Cc1cccc(-c2ncc(CNC(C)Cc3ncccc3C)cn2)c1 (stereo unspecified),-7.429
13,CNC(=O)[C@@H]1[C@H]2CNCCN2C[C@H]1c1ccccc1,84.83
14,N#CC1(c2ccccc2)CCN(C(=O)C2CCCN(C(N)=O)C2)CC1 (stereo unspecified),6.737
15,Cc1cccc(CN2C(=O)C[C@H]3[C@@H]2CCN3Cc2ccco2)n1.O=C(O)C(F)(F)F.O=C(O)C(F)(F)F,95.2
16,C[C@@H]1C[C@@H]2CCN(Cc3nccs3)C[C@H]2O1,-21.98
17,CC(=O)N1CCC2(CC1)NC(=O)[C@H]1CN(Cc3cccnc3)C[C@H]12,-21.72
18,CC1CN(C)CCN1C(=O)COc1cccc(Oc2ccccn2)c1 (stereo unspecified),82.16
19,Cn1ccnc1CN1C[C@@H]2OCCN(c3ncccn3)[C@@H]2C1,7.273
20,O=C(O)C(F)(F)F.O=C(O)C(F)(F)F.c1ccc(CO[C@@H]2C[C@H]3CN(c4ncccn4)CCN3C2)cc1,2.223
21,COC(=O)N1C[C@H]2CC[C@@H]1CN(Cc1ccncc1)C2,-3.604

row,SMILES,Percent Effect [%]
1,CC(C)(C)n1cc(C2=CCN(CCNC(=O)c3ccccc3)CC2)cn1,-2.502
2,NCC1(c2cccc(F)c2)CCOCC1,-10.48
3,Cc1ccccc1-n1cc(C2=CCN(CCn3cc[nH]c3=O)CC2)cn1,20.16
4,CN(CCc1ccc(F)cc1)Cc1nc2c(cnn2C)c(=O)[nH]1,17.64
5,CC(C)CN1CCCC2(CCN(c3ccc(C#N)cn3)C2)C1.O=C(O)C(F)(F)F (stereo unspecified),-6.214
6,COCCCN1CCCCC12CC(=O)N(Cc1ccccn1)C2 (stereo unspecified),-0.9294
7,CC(C)N1CCOCC2(CN(Cc3ccccn3)CCO2)C1.O=C(O)C(F)(F)F.O=C(O)C(F)(F)F.O=C(O)C(F)(F)F (stereo unspecified),-11.42
8,O=C(O)C(F)(F)F.O=C(c1ccncc1F)N1C[C@@H]2OCCN(CC3CC3)[C@@H]2C1,-13.64
9,O=C(c1csc(-c2ncccn2)n1)N1CCN2CCCCC2C1 (stereo unspecified),-3.286
10,Cn1cc(N2CC[C@@H]3CN(Cc4ccncc4)C[C@H]3C2=O)cn1.O=C(O)C(F)(F)F.O=C(O)C(F)(F)F,-47.34
11,CC(C)c1cc(CN2CCN(c3cccnc3)CC2)n(C)n1,9.429
12,CCOC(=O)[C@@H]1[C@@H](c2ccccc2)CN2CCNC[C@H]12,118.8
13,CN(C)C(=O)CN1C[C@@H]2CC[C@H](C1)N(Cc1c(Cl)cncc1Cl)C2,-12.98
14,Cc1ccc(CC(=O)N2CCCN(Cc3nccn3C)CC2)cn1,118.2
15,Cl.Cl.c1ccc(CN2CCOC3CNCC[C@H]32)cc1 (stereo partly specified),-10.82
16,O=C(c1ccoc1)N1CCO[C@@H]2CNC[C@@H]21,113.2
17,Cc1ncsc1CN1C[C@@H](OCc2ccccn2)[C@H]2OCCC[C@H]21.O=C(O)C(F)(F)F.O=C(O)C(F)(F)F.O=C(O)C(F)(F)F,-3.232
18,COc1ccc(CN2C[C@H]3CN(c4cncnc4)C(=O)[C@H]3C2)cc1.O=C(O)C(F)(F)F,-6.592
19,OCC1N(Cc2ccco2)[C@H]2CC[C@]1(O)CC2 (stereo partly specified),109.9
20,CNc1ncc(CN(C)c2ncnc3onc(C)c23)cn1,70.58
21,O=C(O)C(F)(F)F.O=C(O)C(F)(F)F.O=C1CC[C@@H]2[C@@H](CCN2Cc2ccncc2)N1c1ccccc1,-23.66

row,SMILES,Percent Effect [%]
1,CN1CCN(S(=O)(=O)c2ccccc2)Cc2cccnc21.O=C(O)C(F)(F)F,87.5
2,COC(=O)c1ccc(C2SCC(=O)Nc3c2cnn3C(C)(C)C)cc1 (stereo unspecified),111.9
3,CCN1C[C@@H]2CN(c3cc(OC)ncn3)CCC[C@]2(C(=O)O)C1.O=C(O)C(F)(F)F,-1.589
4,Cc1ncc2c(c1CNC(=O)C1(C)CCCCO1)CCNC2 (stereo unspecified),13.24
5,CN(C[C@@H]1CCC[C@@H]2CN(Cc3cccnc3)C[C@@H]21)C1CC1.O=C(O)C(F)(F)F.O=C(O)C(F)(F)F,2.908
6,COCC(=O)N1CC[C@H]2[C@H]1CCN2CC(C)C,-1.269
7,O=C(O)C(F)(F)F.O=C1[C@H]2CN(Cc3ccc(F)cc3)C[C@H]2CN1c1cncnc1,-0.4188
8,Cc1ncsc1CN1C[C@@H]2CCCO[C@@H]2[C@H](Nc2ccccn2)C1.O=C(O)C(F)(F)F.O=C(O)C(F)(F)F,103.9
9,Cc1nn(C)c(C)c1C(C(=O)O)N1CC=C(c2ccccc2)CC1 (stereo unspecified),-20.97
10,O=C1Nc2ccccc2CC12CCCN2Cc1cccnc1 (stereo unspecified),106.6
11,O=C(c1ccc(C2CCCN2)s1)N1CCN2CCC1CC2 (stereo unspecified),11.12
12,CCOc1ccc(C2SCC(=O)Nc3c2c(=O)[nH]n3C(CC)CC)cc1 (stereo unspecified),117.7
13,CC[C@H]1CN2CC[C@H]1C[C@@H]2CNC(=O)Nc1cccc(C(F)(F)F)c1,-2.454
14,CCCn1cc(C(=O)NCCCC(N)=O)c2ccccc21,15.02
15,O=C(c1ccco1)N1CCO[C@@H]2CNC[C@@H]21,105.9
16,Cc1nc(CN2CCCC3(CCN(c4cccnc4)C3=O)C2)cs1.O=C(O)C(F)(F)F.O=C(O)C(F)(F)F (stereo unspecified),-13.68
17,CN1CCN(C(=O)Cc2csc(-c3ccsc3)n2)C(c2ccccc2)C1 (stereo unspecified),-6.196
18,O=C(O)C(F)(F)F.O=C(O)C(F)(F)F.c1cnc(N2CCN3C[C@H](Oc4cncnc4)C[C@H]3C2)nc1,105.8
19,CNc1nc(C(=O)N2C[C@@H]3CCN(C)[C@@H]3C2)cs1,2.53
20,Cc1nc(C(=O)N[C@H]2COC[C@@H]2N2CCCCC2)cs1,100.8
21,Cc1nc(CC(=O)N2CCN(C)CC2c2ccccc2)cs1 (stereo unspecified),-2.978

row,SMILES,Percent Effect [%]
1,Fc1ccc(CN2CCO[C@H]3[C@H](Oc4ccccn4)CC[C@@H]32)cc1.O=C(O)C(F)(F)F.O=C(O)C(F)(F)F,-5.975
2,N#Cc1ccc(NCCc2n[nH]c(=O)[nH]2)cc1Cl,-5.304
3,CCC(CC)C(=O)N1CCOC2(CNC2)C1,-30.77
4,CCOCC(O)CN1CCN(C(=O)Cc2ccc3c(c2)CCO3)CC1 (stereo unspecified),-9.69
5,CCc1ccc2ncn(Cc3ncc[nH]3)c(=O)c2c1,108.2
6,CS(=O)(=O)NC[C@H]1OC[C@@H]2CN(Cc3cccnc3)CC[C@@H]21,117.5
7,O=C(O)C(F)(F)F.c1cc(COC[C@H]2CCC[C@]23CNCCO3)ccn1,99.79
8,CCCN1CCN(C(=O)c2cccc(C)n2)[C@H]2CS(=O)(=O)C[C@H]21,-6.939
9,COc1ccc(CC(C)Nc2cccc(F)c2)cc1 (stereo unspecified),103.5
10,O=C(Nc1cccnc1)[C@H]1CN(Cc2cccs2)C[C@H]2OCC[C@@H]12,-5.403
11,COCCNC(=O)C1(c2ccc(C)c(OC)c2)CCCC1,-0.08716
12,CNC(=O)[C@H]1C[C@@H]2CCN(Cc3ccncc3)C[C@H]2O1.O=C(O)C(F)(F)F.O=C(O)C(F)(F)F,103.5
13,CC(C)C(NC(=O)c1ccco1)C(=O)N1CCC2(CC1)OCCO2 (stereo unspecified),-15.39
14,CC(c1ccc(F)cc1)N1CCN(Cc2ccc(C#N)cc2)CC1 (stereo unspecified),26.99
15,Cc1noc(C)c1CN1C[C@@H]2OCCN(Cc3cnn(C)c3)[C@@H]2C1,-6.904
16,CC(Cc1cccc(Cl)c1)NC(=O)NCc1ncnn1C (stereo unspecified),-5.872
17,Cn1cc(CN2CC[C@]3(C[C@H](Oc4ccccn4)CO3)C2)cn1.O=C(O)C(F)(F)F.O=C(O)C(F)(F)F,102.3
18,COCCN1CCCC12CCN(c1ncccn1)CC2.O=C(O)C(F)(F)F,-7.716
